Reference: the supplement of paper PMC4466140

Legend:
Test in all cases: SPOT peptide array binding signal intensity (averaged, normalized) (arbitrary units (background-subtracted, floor 0; scale differs between SH3 domains)); higher = stronger binding of the SH3 domain to the peptide
CaNbp2 = molecular target: CaNbp2
Experimental: (§1)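 GST-tagged SH3 domains from S. cerevisiae (Sc), A. gossypii (Ag), C. albicans (Ca) and S. pombe (Sp) were incubated at 10 ug/ml overnight at 4 C on cellulose SPOT membranes carrying 292 synthetic 15-mer peptides mined from the S. cerevisiae proteome (cysteines replaced by serines). Binding was detected with anti-GST antibody, HRP secondary and chemiluminescence, quantified with Genespotter, and reported as normalized spot intensities averaged over biological replicates.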

CaRvs167 = molecular target: CaRvs167
Experimental: as §1

CaRvs167-3 = molecular target: CaRvs167-3
Experimental: as §1

CaSho1 = molecular target: CaSho1
Experimental: as §1

CaSla1-D1-D2 = molecular target: CaSla1-D1-D2
Experimental: as §1

CaSla1-D3 = molecular target: CaSla1-D3
Experimental: as §1

ScAbp1 = molecular target: ScAbp1
Experimental: as §1

ScBbc1 = molecular target: ScBbc1
Experimental: as §1

ScBem1-D1 = molecular target: ScBem1-D1
Experimental: as §1

ScBzz1-D1 = molecular target: ScBzz1-D1
Experimental: as §1

ScBzz1-D2 = molecular target: ScBzz1-D2
Experimental: as §1

ScCyk3 = molecular target: ScCyk3
Experimental: as §1

ScFus1 = molecular target: ScFus1
Experimental: as §1

ScHof1 = molecular target: ScHof1
Experimental: as §1

ScHse1 = molecular target: ScHse1
Experimental: as §1

ScLsb1 = molecular target: ScLsb1
Experimental: as §1

ScLsb2 = molecular target: ScLsb2
Experimental: as §1

ScLsb3 = molecular target: ScLsb3
Experimental: as §1

ScLsb4 = molecular target: ScLsb4
Experimental: as §1

ScMyo3 = molecular target: ScMyo3
Experimental: as §1

ScMyo5 = molecular target: ScMyo5
Experimental: as §1

ScNbp2 = molecular target: ScNbp2
Experimental: as §1

ScPex13 = molecular target: ScPex13
Experimental: as §1

ScRvs167 = molecular target: ScRvs167
Experimental: as §1

ScSho1 = molecular target: ScSho1
Experimental: as §1

ScSla1-D1-D2 = molecular target: ScSla1-D1-D2
Experimental: as §1

ScSla1-D3 = molecular target: ScSla1-D3
Experimental: as §1

SpAbp1-D1 = molecular target: SpAbp1-D1
Experimental: as §1

SpBbc1 = molecular target: SpBbc1
Experimental: as §1

SpBzz1-D1 = molecular target: SpBzz1-D1
Experimental: as §1

SpBzz1-D2 = molecular target: SpBzz1-D2
Experimental: as §1

SpCyk3 = molecular target: SpCyk3
Experimental: as §1

SpHof1 = molecular target: SpHof1
Experimental: as §1

SpHof1-2 = molecular target: SpHof1-2
Experimental: as §1

SpHof1-3 = molecular target: SpHof1-3
Experimental: as §1

SpHse1 = molecular target: SpHse1
Experimental: as §1

SpLsb1 = molecular target: SpLsb1
Experimental: as §1

SpLsb4 = molecular target: SpLsb4
Experimental: as §1

SpMyo1 = molecular target: SpMyo1
Experimental: as §1

SpNbp2 = molecular target: SpNbp2
Experimental: as §1

SpPex13 = molecular target: SpPex13
Experimental: as §1

SpRvs167 = molecular target: SpRvs167
Experimental: as §1

SpSla1-D1-D2 = molecular target: SpSla1-D1-D2
Experimental: as §1

SpSla1-D3 = molecular target: SpSla1-D3
Experimental: as §1

AgAbp1 = molecular target: AgAbp1
Experimental: as §1

AgBbc1 = molecular target: AgBbc1
Experimental: as §1

AgBem1-D1 = molecular target: AgBem1-D1
Experimental: as §1

AgBzz1-D1 = molecular target: AgBzz1-D1
Experimental: as §1

AgBzz1-D2 = molecular target: AgBzz1-D2
Experimental: as §1

AgCyk3 = molecular target: AgCyk3
Experimental: as §1

AgFus1 = molecular target: AgFus1
Experimental: as §1

AgHof1 = molecular target: AgHof1
Experimental: as §1

AgHse1 = molecular target: AgHse1
Experimental: as §1

AgLsb1 = molecular target: AgLsb1
Experimental: as §1

AgLsb4 = molecular target: AgLsb4
Experimental: as §1

AgMyo5 = molecular target: AgMyo5
Experimental: as §1

AgNbp2 = molecular target: AgNbp2
Experimental: as §1

AgRvs167 = molecular target: AgRvs167
Experimental: as §1

AgSho1 = molecular target: AgSho1
Experimental: as §1

AgSla1-D1-D2 = molecular target: AgSla1-D1-D2
Experimental: as §1

AgSla1-D3 = molecular target: AgSla1-D3
Experimental: as §1

CaAbp1-D1 = molecular target: CaAbp1-D1
Experimental: as §1

CaAbp1-D2 = molecular target: CaAbp1-D2
Experimental: as §1

CaBbc1 = molecular target: CaBbc1
Experimental: as §1

CaBem1-D1 = molecular target: CaBem1-D1
Experimental: as §1

CaBzz1-D1 = molecular target: CaBzz1-D1
Experimental: as §1

CaBzz1-D2 = molecular target: CaBzz1-D2
Experimental: as §1

CaCyk3 = molecular target: CaCyk3
Experimental: as §1

CaFus1 = molecular target: CaFus1
Experimental: as §1

CaHof1 = molecular target: CaHof1
Experimental: as §1

CaHse1 = molecular target: CaHse1
Experimental: as §1

CaLsb1 = molecular target: CaLsb1
Experimental: as §1

CaLsb4 = molecular target: CaLsb4
Experimental: as §1

CaMyo5 = molecular target: CaMyo5
Experimental: as §1

KFIPSRPAPKPPSSA
SPOT peptide array binding signal intensity (CaNbp2): 6170
SPOT peptide array binding signal intensity (CaRvs167): 51
SPOT peptide array binding signal intensity (CaRvs167-3): 2
SPOT peptide array binding signal intensity (CaSho1): ≤ 0
SPOT peptide array binding signal intensity (CaSla1-D1-D2): 1010
SPOT peptide array binding signal intensity (CaSla1-D3): 65.5
SPOT peptide array binding signal intensity (ScAbp1): 323
SPOT peptide array binding signal intensity (ScBbc1): 716
SPOT peptide array binding signal intensity (ScBem1-D1): ≤ 0
SPOT peptide array binding signal intensity (ScBzz1-D1): 87
SPOT peptide array binding signal intensity (ScBzz1-D2): 8
SPOT peptide array binding signal intensity (ScCyk3): 1
SPOT peptide array binding signal intensity (ScFus1): 0.5
SPOT peptide array binding signal intensity (ScHof1): 1
SPOT peptide array binding signal intensity (ScHse1): ≤ 0
SPOT peptide array binding signal intensity (ScLsb1): 51.8
SPOT peptide array binding signal intensity (ScLsb2): 288
SPOT peptide array binding signal intensity (ScLsb3): 982
SPOT peptide array binding signal intensity (ScLsb4): 13
SPOT peptide array binding signal intensity (ScMyo3): 2740
SPOT peptide array binding signal intensity (ScMyo5): 1420
SPOT peptide array binding signal intensity (ScNbp2): 8490
SPOT peptide array binding signal intensity (ScPex13): 2800
SPOT peptide array binding signal intensity (ScRvs167): 396
SPOT peptide array binding signal intensity (ScSho1): 18
SPOT peptide array binding signal intensity (ScSla1-D1-D2): 1290
SPOT peptide array binding signal intensity (ScSla1-D3): 769
SPOT peptide array binding signal intensity (SpAbp1-D1): 602
SPOT peptide array binding signal intensity (SpBbc1): 110
SPOT peptide array binding signal intensity (SpBzz1-D1): 1050
SPOT peptide array binding signal intensity (SpBzz1-D2): 32.8
SPOT peptide array binding signal intensity (SpCyk3): ≤ 0
SPOT peptide array binding signal intensity (SpHof1): 9.75
SPOT peptide array binding signal intensity (SpHof1-2): 9.25
SPOT peptide array binding signal intensity (SpHof1-3): 144
SPOT peptide array binding signal intensity (SpHse1): 140
SPOT peptide array binding signal intensity (SpLsb1): 62
SPOT peptide array binding signal intensity (SpLsb4): 865
SPOT peptide array binding signal intensity (SpMyo1): 3260
SPOT peptide array binding signal intensity (SpNbp2): 1060
SPOT peptide array binding signal intensity (SpPex13): 90
SPOT peptide array binding signal intensity (SpRvs167): 319
SPOT peptide array binding signal intensity (SpSla1-D1-D2): ≤ 0
SPOT peptide array binding signal intensity (SpSla1-D3): ≤ 0

LKRITSPPLPPRADS
SPOT peptide array binding signal intensity (AgAbp1): 20.5
SPOT peptide array binding signal intensity (AgBbc1): 427
SPOT peptide array binding signal intensity (AgBem1-D1): 59
SPOT peptide array binding signal intensity (AgBzz1-D1): 87.5
SPOT peptide array binding signal intensity (AgBzz1-D2): 82
SPOT peptide array binding signal intensity (AgCyk3): 1
SPOT peptide array binding signal intensity (AgFus1): 2
SPOT peptide array binding signal intensity (AgHof1): 678
SPOT peptide array binding signal intensity (AgHse1): 49
SPOT peptide array binding signal intensity (AgLsb1): 1010
SPOT peptide array binding signal intensity (AgLsb4): 5100
SPOT peptide array binding signal intensity (AgMyo5): 3.25
SPOT peptide array binding signal intensity (AgNbp2): 22
SPOT peptide array binding signal intensity (AgRvs167): 1890
SPOT peptide array binding signal intensity (AgSho1): 4
SPOT peptide array binding signal intensity (AgSla1-D1-D2): ≤ 0
SPOT peptide array binding signal intensity (AgSla1-D3): 4.75
SPOT peptide array binding signal intensity (CaAbp1-D1): 134
SPOT peptide array binding signal intensity (CaAbp1-D2): 96
SPOT peptide array binding signal intensity (CaBbc1): 1010
SPOT peptide array binding signal intensity (CaBem1-D1): 24.5
SPOT peptide array binding signal intensity (CaBzz1-D1): 1940
SPOT peptide array binding signal intensity (CaBzz1-D2): 423
SPOT peptide array binding signal intensity (CaCyk3): 25.5
SPOT peptide array binding signal intensity (CaFus1): 99.5
SPOT peptide array binding signal intensity (CaHof1): 4.25
SPOT peptide array binding signal intensity (CaHse1): 124
SPOT peptide array binding signal intensity (CaLsb1): 1.5
SPOT peptide array binding signal intensity (CaLsb4): 6040
SPOT peptide array binding signal intensity (CaMyo5): 2.5
SPOT peptide array binding signal intensity (CaNbp2): 47
SPOT peptide array binding signal intensity (CaRvs167): 2070
SPOT peptide array binding signal intensity (CaRvs167-3): 9.5
SPOT peptide array binding signal intensity (CaSho1): 9.5
SPOT peptide array binding signal intensity (CaSla1-D1-D2): 244
SPOT peptide array binding signal intensity (CaSla1-D3): 2
SPOT peptide array binding signal intensity (ScAbp1): 16.5
SPOT peptide array binding signal intensity (ScBbc1): 35.2
SPOT peptide array binding signal intensity (ScBem1-D1): 10
SPOT peptide array binding signal intensity (ScBzz1-D1): 56
SPOT peptide array binding signal intensity (ScBzz1-D2): 18
SPOT peptide array binding signal intensity (ScCyk3): 2
SPOT peptide array binding signal intensity (ScFus1): 1
SPOT peptide array binding signal intensity (ScHof1): 234
SPOT peptide array binding signal intensity (ScHse1): 91.5
SPOT peptide array binding signal intensity (ScLsb1): 661
SPOT peptide array binding signal intensity (ScLsb2): 1120
SPOT peptide array binding signal intensity (ScLsb3): 7910
SPOT peptide array binding signal intensity (ScLsb4): 5640
SPOT peptide array binding signal intensity (ScMyo3): 24
SPOT peptide array binding signal intensity (ScMyo5): ≤ 0
SPOT peptide array binding signal intensity (ScNbp2): 77.5
SPOT peptide array binding signal intensity (ScPex13): 2230
SPOT peptide array binding signal intensity (ScRvs167): 3220
SPOT peptide array binding signal intensity (ScSho1): 270
SPOT peptide array binding signal intensity (ScSla1-D1-D2): 492
SPOT peptide array binding signal intensity (ScSla1-D3): 36.2
SPOT peptide array binding signal intensity (SpAbp1-D1): 118
SPOT peptide array binding signal intensity (SpBbc1): 3
SPOT peptide array binding signal intensity (SpBzz1-D1): 1080
